# “And” between values parts separate entries of the source, which are not always exact repeats. Equal values may be shown once. Inconclusive results are not listed. The source made the active and inactive calls. Cut-off read from the data, not from the text of the source, unless noted: active = parasite load remaining mostly below about 12% (no sharp cut-off); inactive = mostly above about 10%. Numbered stars: 1 amine (or outer) side, 2 acyl side, 3 side chain; on linkers, the order of the positions; unused ones are H or OH. Bridge positions count the residues as written; N and C are the ends. Square brackets hold non-standard residues; d marks the D form. Peptide text beside a SMILES is read from it. * marks the point of attachment. ξ: configuration not given here. ΔAla(E,3-NHCONH2) = NC(=O)N/C=C(/N)C(=O)O; X1 = NC1=NCCC(C(N[*:1])C(=O)[*:2])N1; ξβ3hOrn = NCCCC(N)CC(=O)*; Dap = NC[CH](N)C(=O)O
# Experiments:
# [1] = liver-stage malaria parasite growth inhibition, primary screen, cell-based, HepG2, luciferase luminescence, HepG2 viability (AID 624349);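 note: 100% = mean of DMSO negative control wells on the same plate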; details: P. berghei liver stage in HepG2, luciferase luminescence, concentration not given here; parasite load remaining: stronger effect = lower value; viability: measured here: HepG2 viability without parasites
# [2] = differential killing of epithelial or mesenchymal cells, primary screen, imaging, PC-3E GFP, TEM4-18 mCherry, co-culture (AID 1345086;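 active = compounds killing one labelled cell type while sparing the other, by normalised counts and ratio limits, not self-fluorescent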;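 for all read-outs here: cells exposed to compound for 72 h before imaging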;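 for red/green cell ratio (normalised): normalised mesenchymal count divided by normalised epithelial count so high means epithelial killing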); details: imaging cell counts, at 1 µM; for red/green cell ratio (normalised): actives lie on both sides, counts scaled to control wells, 1 = unselective
# [3] = sensitizers of A549 cells to miR-34 induction, primary screen, imaging, A549 dox-inducible miR-34, nuclei and caspase counts (AID 1347080;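 active = compounds whose cell count with miR-34 switched on is under 0.7 times the count with it off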); details: A549 miR-34 inducible, Hoechst nuclei count, 48 h
# [4] = molecular target: ATP-dependent translocase ABCB1 (Homo sapiens) (UniProt P08183); experiment: MDR1 (ABCB1) efflux transporter inhibition, cell-based (AID 377; in the data active = fluorescence slope change above about 50%); details: MDR1-expressing cells, fluorescent substrate accumulation slope; stronger effect = higher value; concentration not given here
# Sequence of ATP-dependent translocase ABCB1 (Homo sapiens) (P08183 whole entry, looked up): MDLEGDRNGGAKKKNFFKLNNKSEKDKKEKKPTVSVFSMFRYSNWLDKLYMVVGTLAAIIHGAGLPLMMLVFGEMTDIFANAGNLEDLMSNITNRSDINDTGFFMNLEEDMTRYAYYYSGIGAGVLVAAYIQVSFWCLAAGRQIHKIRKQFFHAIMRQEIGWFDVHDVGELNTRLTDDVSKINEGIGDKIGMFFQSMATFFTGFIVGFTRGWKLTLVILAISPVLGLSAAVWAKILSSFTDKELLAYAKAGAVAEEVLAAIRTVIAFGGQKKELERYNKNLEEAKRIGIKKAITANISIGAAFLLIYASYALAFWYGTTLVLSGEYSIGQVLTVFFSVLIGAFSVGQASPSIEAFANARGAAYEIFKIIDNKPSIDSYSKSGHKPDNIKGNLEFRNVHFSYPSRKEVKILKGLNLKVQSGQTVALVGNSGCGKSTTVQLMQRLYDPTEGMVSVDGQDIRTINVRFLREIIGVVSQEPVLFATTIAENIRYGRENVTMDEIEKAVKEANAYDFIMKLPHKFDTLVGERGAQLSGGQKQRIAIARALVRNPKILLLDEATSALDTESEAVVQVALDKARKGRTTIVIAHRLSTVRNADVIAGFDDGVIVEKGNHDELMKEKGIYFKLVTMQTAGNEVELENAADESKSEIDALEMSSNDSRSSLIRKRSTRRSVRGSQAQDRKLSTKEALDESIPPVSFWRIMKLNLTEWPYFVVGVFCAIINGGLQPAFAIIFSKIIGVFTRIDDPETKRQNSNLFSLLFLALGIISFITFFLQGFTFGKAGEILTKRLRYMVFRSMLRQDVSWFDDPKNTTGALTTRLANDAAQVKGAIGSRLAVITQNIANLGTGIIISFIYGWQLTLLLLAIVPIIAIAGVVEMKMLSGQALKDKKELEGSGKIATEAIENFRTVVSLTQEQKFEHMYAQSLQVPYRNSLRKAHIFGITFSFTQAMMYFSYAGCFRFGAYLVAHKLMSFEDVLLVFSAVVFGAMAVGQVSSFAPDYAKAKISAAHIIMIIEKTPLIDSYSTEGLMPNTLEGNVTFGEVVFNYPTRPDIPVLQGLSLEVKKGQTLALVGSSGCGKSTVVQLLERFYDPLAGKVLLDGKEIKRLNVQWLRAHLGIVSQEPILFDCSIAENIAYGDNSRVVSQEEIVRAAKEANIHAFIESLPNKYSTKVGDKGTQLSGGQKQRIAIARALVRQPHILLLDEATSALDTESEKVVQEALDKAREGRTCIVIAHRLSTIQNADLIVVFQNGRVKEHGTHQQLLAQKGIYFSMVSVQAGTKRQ
# [5] = antimalarial activity against Dd2 strain (AID 2302;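 active = growth inhibition above 50% at the single 2 µM test dose, taken to imply half-maximal potency below 2 µM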;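 note: 0% = DMSO untreated growth and 100% = chloroquine plus artemisinin killed control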); details: P. falciparum Dd2 in RBCs, LDH growth readout, 72 h; at 2 µM; stronger effect = higher value
# [6] = HepG2 cytotoxicity, primary screen, cytotoxicity control for P. falciparum antimalarial project, cell-based, ATP luminescence (AID 2303;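 active = inhibition above 50%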;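 note: 0% = DMSO wells and 100% = digitonin-killed cells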); details: HepG2 viability, 24-48 h, at 10 µM, stronger effect = higher value
# [7] = molecular target: L-lactate dehydrogenase (Plasmodium falciparum (isolate CDC / Honduras)) (UniProt Q27743); experiment: PfLDH activity inhibition – cell lysate, 3D7 strain, counter-screen for P. falciparum growth inhibition project (AID 2304; call rule not given here;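 note: 0% = vehicle and 100% = reference inhibitor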); details: P. falciparum 3D7 crude extract, LDH APAD/NBT absorbance; at 2 µM; stronger effect = higher value
# Sequence of L-lactate dehydrogenase (Plasmodium falciparum (isolate CDC / Honduras)) (Q27743 whole entry, looked up): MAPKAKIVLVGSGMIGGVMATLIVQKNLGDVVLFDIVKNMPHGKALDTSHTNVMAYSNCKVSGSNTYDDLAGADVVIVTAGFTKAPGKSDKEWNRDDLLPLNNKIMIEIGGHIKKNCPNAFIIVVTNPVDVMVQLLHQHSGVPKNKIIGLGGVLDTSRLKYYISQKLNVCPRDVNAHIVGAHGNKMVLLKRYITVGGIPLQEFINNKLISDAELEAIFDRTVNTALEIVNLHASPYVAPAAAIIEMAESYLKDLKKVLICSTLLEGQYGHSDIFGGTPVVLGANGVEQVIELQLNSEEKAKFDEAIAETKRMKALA
# [8] = inhibition of 3D7 malaria parasite growth – strain 3D7 (AID 2306; call rule not given here;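 note: 0% = DMSO wells and 100% = chloroquine plus artemisinin control wells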); details: P. falciparum 3D7 erythrocytic growth, LDH absorbance, 72 h; at 2 µM; stronger effect = higher value
# [9] = hESC survival regulators, cell-based (AID 493140; call rule not given here;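 note: cells exposed to compounds for four days before counting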); details: human embryonic stem cell survival screen; stronger effect = higher value
# [10] = survival rescue of mitochondrial mutant cells in low glucose, primary screen, MELAS cybrids, Rieske KO mouse fibroblasts, CellTiter-Glo (AID 1508586;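 active = mean z-score across replicates of 1.96 or higher in either the MELAS or the Rieske mutant cell line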;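 note: z relative to plate mean and SD of compound and empty wells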)
# [11] = molecular target: NAD(+) hydrolase SARM1 (Homo sapiens) (UniProt Q6SZW1); experiment: SARM1 TIR NADase inhibitors, cell lysate, NAD-Glo luminescence (AID 1508614;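 active = compound whose remaining NAD level is above about 45 nM, limit read from the data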;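 note: higher remaining NAD means stronger inhibition of SARM1 NADase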); details: SAM-TIR HEK293T lysate NADase, at 1 µM, stronger effect = higher value
# Sequence of NAD(+) hydrolase SARM1 (Homo sapiens) (Q6SZW1 whole entry, looked up, the tested form may be a part): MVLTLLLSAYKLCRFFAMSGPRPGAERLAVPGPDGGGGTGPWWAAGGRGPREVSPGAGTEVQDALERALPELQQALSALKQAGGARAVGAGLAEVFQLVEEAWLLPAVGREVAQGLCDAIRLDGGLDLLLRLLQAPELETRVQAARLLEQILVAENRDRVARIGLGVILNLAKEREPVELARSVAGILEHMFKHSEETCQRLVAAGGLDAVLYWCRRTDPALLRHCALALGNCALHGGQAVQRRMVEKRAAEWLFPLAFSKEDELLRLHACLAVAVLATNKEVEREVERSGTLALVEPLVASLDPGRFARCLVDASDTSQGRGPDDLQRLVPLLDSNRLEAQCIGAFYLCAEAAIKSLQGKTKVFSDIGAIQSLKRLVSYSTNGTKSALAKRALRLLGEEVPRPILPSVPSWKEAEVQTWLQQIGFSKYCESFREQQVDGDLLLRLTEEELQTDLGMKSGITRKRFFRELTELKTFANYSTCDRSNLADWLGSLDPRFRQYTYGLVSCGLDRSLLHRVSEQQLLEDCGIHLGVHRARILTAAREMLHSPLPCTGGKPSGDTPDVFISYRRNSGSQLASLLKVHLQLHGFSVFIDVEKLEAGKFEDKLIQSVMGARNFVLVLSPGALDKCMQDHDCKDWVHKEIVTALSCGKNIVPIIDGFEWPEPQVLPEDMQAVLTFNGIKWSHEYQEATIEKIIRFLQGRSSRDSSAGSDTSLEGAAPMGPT
# [12] = molecular target: Mitogen-activated protein kinase 7 (Homo sapiens) (UniProt Q13164); experiment: ERK5 transactivation activators in reporter cells, primary screen, cell-based, HTS (AID 1508626;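 active = luciferase signal above three times the same-plate solvent-only control wells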;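 note: luciferase driven by Gal4-ERK5 fusion binding five Gal4 sites before minimal TATA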); details: HeLa Gal4-ERK5 transactivation, 18 h, at 5 µM, stronger effect = higher value
# Sequence of Mitogen-activated protein kinase 7 (Homo sapiens) (Q13164 whole entry, looked up, the tested form may be a part): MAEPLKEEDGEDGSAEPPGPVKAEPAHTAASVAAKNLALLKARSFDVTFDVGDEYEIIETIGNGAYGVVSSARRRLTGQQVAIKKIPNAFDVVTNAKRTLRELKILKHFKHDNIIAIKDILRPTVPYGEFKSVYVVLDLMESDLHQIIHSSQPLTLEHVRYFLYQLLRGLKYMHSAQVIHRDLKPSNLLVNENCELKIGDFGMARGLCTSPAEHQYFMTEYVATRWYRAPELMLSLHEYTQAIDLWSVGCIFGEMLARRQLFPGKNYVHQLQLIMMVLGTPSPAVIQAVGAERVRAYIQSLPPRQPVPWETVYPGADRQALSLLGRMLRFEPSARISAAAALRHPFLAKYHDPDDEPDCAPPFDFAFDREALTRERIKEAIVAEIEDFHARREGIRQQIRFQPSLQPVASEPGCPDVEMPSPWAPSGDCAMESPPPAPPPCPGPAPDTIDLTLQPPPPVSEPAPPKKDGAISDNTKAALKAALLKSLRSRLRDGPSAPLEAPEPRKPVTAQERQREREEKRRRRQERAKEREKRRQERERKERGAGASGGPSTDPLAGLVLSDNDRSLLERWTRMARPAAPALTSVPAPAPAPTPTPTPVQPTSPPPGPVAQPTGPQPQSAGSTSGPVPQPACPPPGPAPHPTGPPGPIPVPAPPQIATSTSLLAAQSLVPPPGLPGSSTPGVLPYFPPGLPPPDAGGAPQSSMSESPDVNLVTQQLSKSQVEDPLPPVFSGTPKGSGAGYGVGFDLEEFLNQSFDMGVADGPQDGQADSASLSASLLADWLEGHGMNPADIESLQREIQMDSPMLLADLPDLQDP
# [13] = viability rescue of complex I mutant cybrids, primary screen, cell-based, galactose medium, ATP luminescence (AID 1645843;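 active = z-score of at least 1.8 in each of two replicates, scored against plate mean and spread of sample wells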;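 note: positive z means more ATP and so rescue of galactose-driven cybrid death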); details: complex I mutant cybrid cells, 72 h, stronger effect = higher value
# [14] = modifiers of HSF1 nuclear foci, imaging, Selleck Cancer Library (AID 1347162; in the data active = plate-normalised HSF1 focus index below about 0.46); details: human cells, at 10 µM; SSMD: measured here: HSF1 foci SSMD mean; cell count: measured here: cell number; plate-normalised HSF1 focus index: stronger effect = lower value
# [15] = measured here: epithelial PC-3E GFP cell survival
# [16] = measured here: mesenchymal TEM4-18 mCherry cell survival
# [17] = stronger effect = lower value, cell number ratio, induced over uninduced
# [18] = measured here: relative caspase fold change +Dox/-Dox
# [19] = measured here: total cells with miR-34 induction, stronger effect = lower value
# [20] = measured here: total cells without miR-34 induction
smiles,measurement,setting,value
C[C@H]1O[C@@H](O[C@H]2[C@@H](O)C[C@H](O[C@H]3[C@@H](O)C[C@H](O[C@H]4CC[C@]5(C)C6CC[C@]7(C)[C@@H](C8=CC(=O)OC8)CC[C@]7(O)C6CC[C@@H]5C4)O[C@@H]3C)O[C@@H]2C)C[C@H](O)[C@@H]1O (some centres not stated),parasite load remaining,[1],0.925% (inactive) and 0.995% (inactive)
same,viability,[1],37.2% and 52.3%
same,red/green cell ratio (normalised),[2],0.46 (inactive)
same,normalised cell number,[2]; [15],0.15
same,normalised cell number,[2]; [16],0.07
same,fold change,[3]; [17],0.424 (active)
same,fold change,[3]; [18],1.53
same,cell count,[3]; [19],190
same,cell count,[3]; [20],450
CCCCCC(O)C1C(=O)OC(C)C(O)/C=C/C=C/C=C/C=C/C=C(\C)C(O)CC(O)CC(O)CC(O)CC(O)CC(O)CC1O (configuration not stated),parasite load remaining,[1],18% (inactive)
same,viability,[1],94.9%
same,red/green cell ratio (normalised),[2],1.13 (inactive)
same,normalised cell number,[2]; [15],0.84
same,normalised cell number,[2]; [16],0.95
same,fold change,[3]; [17],0.935 (inactive)
same,fold change,[3]; [18],2.39
same,cell count,[3]; [19],11500
same,cell count,[3]; [20],12300
CCOC(=O)C(C)(N)Cc1ccc(O)c(O)c1 (configuration not stated),parasite load remaining,[1],15% (inactive)
same,viability,[1],103%
same,red/green cell ratio (normalised),[2],1.25 (inactive)
same,normalised cell number,[2]; [15],0.9
same,normalised cell number,[2]; [16],1.12
same,fold change,[3]; [17],0.926 (inactive)
same,fold change,[3]; [18],3.34
same,cell count,[3]; [19],12200
same,cell count,[3]; [20],13200
CO/N=C(\C(=O)NC1C(=O)N2C(C(=O)OCOC(=O)C(C)(C)C)=C(/C=C\c3scnc3C)CSC12)c1csc(N)n1 (configuration not stated),parasite load remaining,[1],101% (inactive) and 42.8% (inactive)
same,viability,[1],81.5% and 105%
same,red/green cell ratio (normalised),[2],0.92 (inactive)
same,normalised cell number,[2]; [15],1.21
same,normalised cell number,[2]; [16],1.12
same,fold change,[3]; [17],0.904 (inactive)
same,fold change,[3]; [18],4.33
same,cell count,[3]; [19],11600
same,cell count,[3]; [20],12800
CC(C)c1c(C(=O)c2ccccc2)c(-c2ccccc2)c(-c2ccc(F)cc2)n1CC[C@@H](O)C[C@@H](O)CC(=O)O,parasite load remaining,[1],174% (inactive) and 44.6% (inactive)
same,viability,[1],88% and 103%
same,red/green cell ratio (normalised),[2],0.86 (inactive)
same,normalised cell number,[2]; [15],1.3
same,normalised cell number,[2]; [16],1.12
same,fold change,[3]; [17],0.867 (inactive)
same,fold change,[3]; [18],3.4
same,cell count,[3]; [19],9140
same,cell count,[3]; [20],10500
CC1(C)O[C@@H]2CC3C4C[C@H](F)C5=CC(=O)C=C[C@]5(C)[C@@]4(F)[C@@H](O)C[C@]3(C)[C@]2(C(=O)CO)O1 (some centres not stated),parasite load remaining,[1],74.8% (inactive)
same,viability,[1],92.9%
same,red/green cell ratio (normalised),[2],1.12 (inactive)
same,normalised cell number,[2]; [15],1.2
same,normalised cell number,[2]; [16],1.35
same,fold change,[3]; [17],0.898 (inactive)
same,fold change,[3]; [18],0.891
same,cell count,[3]; [19],7030
same,cell count,[3]; [20],7830
"NCCCC(N)CC(=O)NCC1NC(=O)C(CO)NC(=O)C(N)CNC(=O)C(C2CCN=C(N)N2)NC(=O)/C(=C\NC(N)=O)NC1=O (stereo not drawn) (H-[Dap]S[Dap](ξβ3hOrn)[ΔAla(E,3-NHCONH2)][X1]; lactam 1-C; configuration not given here)",parasite load remaining,[1],84% (inactive) and 54.2% (inactive)
same,viability,[1],74.9% and 94.9%
same,red/green cell ratio (normalised),[2],0.98 (inactive)
same,normalised cell number,[2]; [15],1.11
same,normalised cell number,[2]; [16],1.09
same,fold change,[3]; [17],0.856 (inactive)
same,fold change,[3]; [18],1.07
same,cell count,[3]; [19],11300
same,cell count,[3]; [20],13200
CN(Cc1cnc2nc(N)nc(N)c2n1)c1ccc(C(=O)NC(CCC(=O)O)C(=O)O)cc1 (configuration not stated),fluorescence slope change,[4],-5.4% (inactive)
same,growth inhibition,[5],66% (active)
same,inhibition,[6],65% (active)
same,inhibition,[7],-1% (inactive)
same,growth inhibition,[8],91% (active)
same,survival,[9],10.7 (inactive)
same,red/green cell ratio (normalised),[2],0.89 (inactive)
same,normalised cell number,[2]; [15],1.15
same,normalised cell number,[2]; [16],1.02
same,z-score,"[10]; MELAS cybrid survival, CellTiter-Glo 48 h, stronger effect = higher value",-0.53 (inactive) and 1.15 (inactive)
same,z-score,"[10]; Rieske KO mouse fibroblast survival, CellTiter-Glo 72 h",0.183 and -0.283
same,remaining NAD,[11],10 nM (inactive)
same,luciferase signal,[12],32 AU (inactive)
same,z-score,[13],-1.2 (inactive)
C#C[C@]1(OC(C)=O)CCC2C3CCC4=C/C(=N/O)CCC4C3CC[C@@]21CC (some centres not stated),parasite load remaining,[1],66.7% (inactive)
same,viability,[1],100%
same,red/green cell ratio (normalised),[2],0.75 (inactive)
same,normalised cell number,[2]; [15],1.02
same,normalised cell number,[2]; [16],0.76
same,fold change,[3]; [17],0.914 (inactive)
same,fold change,[3]; [18],2.93
same,cell count,[3]; [19],11600
same,cell count,[3]; [20],12700
CC(C)(Oc1ccc(C(=O)c2ccc(Cl)cc2)cc1)C(=O)O,red/green cell ratio (normalised),[2],1.11 (inactive)
same,normalised cell number,[2]; [15],1.09
same,normalised cell number,[2]; [16],1.21
same,remaining NAD,[11],10 nM (inactive)
CCCCC(=O)O[C@]1(C(=O)CO)CCC2C3CCC4=CC(=O)CC[C@]4(C)C3[C@@H](O)C[C@@]21C (some centres not stated),parasite load remaining,[1],79% (inactive)
same,viability,[1],98.3%
same,red/green cell ratio (normalised),[2],1.41 (inactive)
same,normalised cell number,[2]; [15],0.69
same,normalised cell number,[2]; [16],0.97
same,fold change,[3]; [17],0.833 (inactive)
same,fold change,[3]; [18],3.05
same,cell count,[3]; [19],7620
same,cell count,[3]; [20],9140
CC(C)(O/N=C(\C(=O)N[C@@H]1C(=O)N2C(C(=O)[O-])=C(C[n+]3ccccc3)CSC12)c1csc(N)n1)C(=O)O (some centres not stated),parasite load remaining,[1],57.9% (inactive)
same,viability,[1],101%
same,red/green cell ratio (normalised),[2],0.74 (inactive)
same,normalised cell number,[2]; [15],1.28
same,normalised cell number,[2]; [16],0.94
same,fold change,[3]; [17],0.922 (inactive)
same,fold change,[3]; [18],3.92
same,cell count,[3]; [19],12200
same,cell count,[3]; [20],13200
NCC1CCCCC1CC(=O)O (configuration not stated),parasite load remaining,[1],148% (inactive) and 51.6% (inactive)
same,viability,[1],89.1% and 119%
same,red/green cell ratio (normalised),[2],0.8 (inactive)
same,normalised cell number,[2]; [15],1.27
same,normalised cell number,[2]; [16],1.02
same,fold change,[3]; [17],0.945 (inactive)
same,fold change,[3]; [18],5.86
same,cell count,[3]; [19],12000
same,cell count,[3]; [20],12700
CC(=O)O[C@@]12CO[C@@H]1C[C@H](O)[C@@]1(C)C(=O)[C@H](O)C3=C(C)[C@@H](OC(=O)[C@H](O)[C@@H](NC(=O)OC(C)(C)C)c4ccccc4)C[C@@](O)([C@@H](OC(=O)c4ccccc4)C12)C3(C)C (some centres not stated),red/green cell ratio (normalised),[2],1.12 (inactive)
same,normalised cell number,[2]; [15],0.16
same,normalised cell number,[2]; [16],0.18
same,SSMD,[14],1.92
same,cell count,[14],6830
same,plate-normalised HSF1 focus index,[14],1.1 (inactive)
CC(=O)Nc1ccc(S(=O)(=O)Nc2onc(C)c2C)cc1,parasite load remaining,[1],53.8% (inactive)
same,viability,[1],98%
same,red/green cell ratio (normalised),[2],0.94 (inactive)
same,normalised cell number,[2]; [15],1
same,normalised cell number,[2]; [16],0.93
same,fold change,[3]; [17],0.897 (inactive)
same,fold change,[3]; [18],5
same,cell count,[3]; [19],11800
same,cell count,[3]; [20],13200
